Source: ChEMBL document CHEMBL1201862, “PubChem BioAssay data set” (2004)
The campaign covered roughly 57,000 […]. About 3,200 (5.6%) were called active. No stated cut-off is given here; in the data, active = GI50 up to about 1.1 µM and inactive = higher. A selection follows. Results with a measured potency or affinity are listed apart.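 These data come from cells grown in 96-well plates and exposed to compound for 48 hours at five concentrations. GI50 marks 50% less growth.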

system: SF-268; assay: NCI tumour cell line growth inhibition, 48 h

Row | Substance | GI50 [µM]
1 | [Bis(aminomethyl)ethylmethylsilane]tetrachloroplatinum(IV), CHEMBL2146192 | 2.43
2 | [Bis(aminomethyl)tetramethylenesilane]tetrachloropaltinum(IV), CHEMBL2146189 | 3.52
3 | [Bis(aminomethyl)dimethylsilane]tetrachloroplatinum(IV), CHEMBL2146190 | 2.74
4 | [Bis(aminomethyl)diethylsilane]tetrachloroplatinum(IV), CHEMBL2146203 | 1.57
5 | [Bis(aminomethyl)tetramethylenesilane]dichloropaltinum(II), CHEMBL2146205 | 21.8
6 | [Bis(aminomethyl)dimethylsilane]dichloroplatinum (II), CHEMBL2146201 | 8.81
7 | cis-Bis[[(trimethylsilyl)methyl]amino]tetrachloroplatinum(IV), CHEMBL2146191 | 13.6
8 | mu-(1,7-nanodiamine-N,N')bis-(cis-aminedichloroplatimum (II)), CHEMBL2146215 | 8.97
9 | CISPLATIN, CHEMBL11359 | 0.745
10 | [Bis(aminomethyl)pentamethylenesilane]dichloropaltinum(II), CHEMBL2146202 | 3.46
11 | [Bis(aminomethyl)pentamethylenesilane]tetrachloropaltinum(IV), CHEMBL2146204 | 3.59
